IL-2 act: IL-2 activation. IL-2 activation reporter assay, cell-based qHTS; stimulated with anti-CD3/CD4/CD28 beads; in transgenic mouse T cells. activation, % (series mostly up to about 46 µM). 360,000 compounds, 0.065% hits; in the data active = activation above about 50%; inconclusive = mostly about 30% to 49%
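Unstimulated transgenic mouse T cells; 60-min compound exposure; bead-based TCR/CD4/CD28 stimulation; 18 h culture, 37 degrees C; dual fluorescence (EGFP, DsRed) plate cytometry.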
p53 reactivator: mutant p53 re-activation in reporter cells; H1299 p53-A138V BP100-luciferase reporter, luminescence, 24 h; Potency, µM (doses to about 92.2 µM), hits mostly activators; 320,000 compounds, 0.063% hits; AID 504706; note: nearly all actives have a fitted effect of over 45% in size
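H1299 (p53-null), stable ts p53-A138V + BP100-Luc; 1000 cells/well, Opti-MEM/10% FBS; cpd 4 pt, 1:5; 24 h, 37 deg C, 5% CO2; detection reagent 10 min RT; luminescence.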
uPA surface inh: cell surface uPA generation inhibition; AID 540303; cell surface uPA generation assay, qHTS; Potency, µM (top dose mostly 38.3 µM), usual class: inhibitors; 330,000 compounds, 0.31% hits; active = well fitted inhibition curve with a large enough effect; inconclusive = small, poorly fitted or top-dose-only effect; inactive = no such curve, though single readings can be large or run the other way; tested in mouse RAW 264.7 cells; note: nearly all actives have a fitted effect of over 55% in size
TCR act: activates T cell receptor signaling; primary human leukocytes, anti-CD3, IL-2 HTRF, 48 h; Potency, µM (doses to about 9.22 µM), usual class: activators; 330,000 tested, under 10 active; AID 504894
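Readout: HTRF IL-2, Eu-cryptate/d2 antibody pair, 320nm excitation, 665nm emission. Stimulus: a-CD3 beads, no co-stimulation. Cells: primary human leukocytes. Exposure: 48 hr with compound.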
BRCA1 expr up: increases BRCA1 expression. MCF7-BRCA1-FFLuc reporter, luminescence, 48 h; response scale: scaled: vehicle 0%, 10 µM genistein 100%. Potency, µM (titrated, usually from 46.1 µM), usual class: activators. 380,000 compounds, 1.1% hits. AID 624202; note: nearly all actives have a fitted effect of over 80% in size
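Quantitative HTS in MCF7 cells stably reporting BRCA1 expression via firefly luciferase. Compound treatment lasts 48 h at 37 °C in phenol-red free MEM. Activation is expressed relative to genistein at 10 microM and DMSO.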
Each line names hits and unclear results; the compound was inactive in the other large screens. Most compounds without a hit are left out; they make up all but 1.4% or so of the library. Unless noted, calls come from the whole dose curve; as a rule, active = well fitted curve in the direction sought with a large enough effect; inconclusive = small, poorly fitted or top-dose-only effect, or another doubt; inactive = no such curve, though single readings can be large; an effect the other way counts as inactive or inconclusive.

Cc1ccc2[nH]c(=O)c3cc(C(=O)NCc4cccc(Cl)c4)sc3c2c1	none (no result: IL-2 act, p53 reactivator, uPA surface inh, TCR act)
COc1ccc2c(=O)c(-c3ccc(OC)c(OC)c3)coc2c1	BRCA1 expr up 11µM
CN(C)/C=C1\SC(=S)N(c2ccc(Br)cc2)C1=O	BRCA1 expr up 10µM
CCCN(C(=O)Nc1cn(CC(C)C)c(=O)c2ccccc12)c1ccc(F)cc1	none (no result: IL-2 act, p53 reactivator, uPA surface inh, TCR act)
COCCCNC(=O)C(C#N)c1nc2ccccc2nc1N1CCN(Cc2ccccc2)CC1 (centres undefined)	IL-2 act 96
Cc1ccc(C)c(N2CCN(C(=O)CN3C(=O)COc4ccc(S(=O)(=O)N5CCOCC5)cc43)CC2)c1	none (no result: IL-2 act, p53 reactivator, uPA surface inh, TCR act)
Cc1cc(C2=NNC(=NC3CC3)SC2)c(C)n1-c1ccccc1F	uPA surface inh 1.58µM, BRCA1 expr up inconclusive
O=C1C2CC=CCC2C(=O)N1Cc1ccccc1 (centres undefined)	none
CCCn1cnc2cc(NCc3ccccn3)ccc21	p53 reactivator inconclusive, uPA surface inh inconclusive, BRCA1 expr up 4µM
CN(C)S(=O)(=O)c1ccc(N2C(=O)CC2(/C=C/c2ccccc2)C(=O)NC2CCCC2)cc1 (centres undefined)	none
CC(C)OC(=O)c1ccc(NC(=O)C2C3CC4OC(=O)C2C4C3)cc1 (centres undefined)	p53 reactivator inconclusive, BRCA1 expr up 7.1µM
Cc1cc(/C=C2/C(=N)N3C(=NC2=O)SN=C3S(C)(=O)=O)c(C)n1-c1ccc(F)cc1	BRCA1 expr up 7.9µM
Cc1cccc(C(=O)NC(=O)Nc2c(C)cc(C)nc2C)c1	BRCA1 expr up 3.98µM
COc1ccccc1CNC(=O)c1cc2c(=O)oc3ccc(C)cc3c2s1	none (no result: IL-2 act, p53 reactivator, uPA surface inh, TCR act)
CC(=O)c1ccc(NC(=O)c2cccc(S(=O)(=O)N3CCN(C)CC3)c2)cc1	p53 reactivator inconclusive, BRCA1 expr up 11.2µM
